Measurements as given in PubChem BioAssay.

These compounds were tested on Inhibin beta A chain (activin A) (assay: INHBA (activin A) binders on microarrays, primary screen, biochemical, small-molecule microarray, 635 nm fluorescence scan (AID 1107;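 further: mouse activin A protein probed at 4.33 µg/mL on printed slides; score merges bound-protein fluorescence near 667 nm with spot signal-to-noise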)). Settings: small-molecule microarray binding, higher = more signal.

Compared with `COc1ccc([Si](C)(C)[C@H]2[C@H](CC(=O)N3CCC[C@H]3CO)O[C@@]3(C(=O)N(Cc4cccc(N5C(=O)COc6ccccc65)c4)c4ccccc43)[C@@H]2C)cc1`, `O=C1O[C@@H](c2ccccc2)[C@@H](c2ccccc2)N2[C@@H](c3ccc(OCCO)cc3)[C@]3(C(=O)Nc4ccc(C#CCCO)cc43)[C@@H](C(=O)N3CCCCCCC3)[C@H]12` is higher in composite z-score: 0.572 for the first, 1.71 for the second.

First: CC(=O)OC[C@H]1O[C@H](C#CCCCc2ccccc2)C=C[C@@H]1OC(C)=O
Second: COc1ccc(O[C@H]2C=C[C@@H](c3ccccc3)O[C@@H]2COC(=O)CCC(C)=NOC[C@@H](C)[C@H](OCc2ccccc2)C(C)C)cc1
The composite z-score of the first is higher: 1.03 for the first, 0.553 for the second.

First: CC(C)[C@H](NC(=O)OC(C)(C)C)[C@@H](O)CC(=O)OC(C)(C)C
Second: CC(C)(C)OC(=O)CC[C@]1(C(N)=O)COC(c2ccc(OCCCO)cc2)=N1
The composite z-score of the first is lower: 0.0055 for the first, 0.976 for the second.

Compared with `COCCCNC(=O)[C@]1(CCC(=O)OC(C)(C)C)N=C(c2ccc(OCCCO)cc2)O[C@@H]1c1ccccc1N=[N+]=[N-]`, `CN1C(=O)[C@@]2(CCC(=O)OC(C)(C)C)N=C(c3ccc(OCCCO)cc3)O[C@H]2c2ccccc21` is higher in composite z-score: 0.772 for the first, 1.03 for the second.

Going from `C[C@@H]1C=CCC(=O)OC[C@H](C)C(=O)N[C@@H](C)C(=O)OC1` to `Cc1ccc(S(=O)(=O)N[C@@H]2COC(=O)[C@H](C)COC(=O)CC=C[C@H]2C)cc1`, the composite z-score rises from -0.658 to 1.16.

Compared with `COC(=O)[C@@]1(Cc2ccc(F)cc2)[C@H]2c3cc(C(=O)N(C)C)n(Cc4ccc(OC)c(OC)c4)c3C[C@H]2CN1C(=O)c1ccccc1`, `CC(C)=C1C(=O)C(c2ccccc2)=C2CN3C(=O)N(CCc4ccccc4)C(=O)[C@]3(Cc3ccc(F)cc3)[C@H]21` is lower in composite z-score: 0.939 for the first, 0.51 for the second.

First: CCCCCN1CC=CC23O[C@@H]4C=CCOC(=O)[C@@H]4[C@H]2C(=O)N(CCCCCCO)[C@@H]3C1=O (stereo not given in full)
Second: CCCC[C@@H](O)C1=C(C)C[C@H]2C(=O)N(Cc3ccccc3)C(=O)[C@H]2[C@H]1CO
The composite z-score of the first is lower: -0.395 for the first, 0.899 for the second.

First: COc1ccc(O[C@H]2C=C[C@@H](c3ccccc3)O[C@@H]2COC(=O)CCC(C)=NO[C@H](C)c2cn([C@@H]3COC[C@H]3O)nn2)cc1
Second: [N-]=[N+]=NCc1ccccc1[C@@H]1OC(c2ccc(OCCCO)cc2)=N[C@]1(Cc1ccccc1)C(=O)N1CCOCC1
The composite z-score of the first is lower: -0.298 for the first, 0.182 for the second.

Going from `C#C[C@@H]1Oc2ccccc2S(=O)(=O)N2CCC[C@H]12` to `CC[C@@H](c1ccccc1)n1c(=O)n2n(c1=O)[C@H]1[C@H](O)[C@@H]3O[C@@H]3C(=NOCC(C)C)[C@H]1CC2`, the composite z-score falls from 0.807 to -0.0597.

Compared with `Cc1ccc(F)cc1S(=O)(=O)N[C@@H]1CCN(Cc2ccc(CC(C)C)cc2)C1`, `O[C@@H](Cc1ccccc1)[C@H]1C2C=CCCC(c3ccccc3)=C2CN1Cc1cccc(Cl)c1` (stereo not given in full) is lower in composite z-score: 0.346 for the first, 0.264 for the second.

Going from `CCc1cc2c(nc1CC)CCN(CCC(C)=NOC(C)CN1CCCc3nc(C)c(C)cc31)C2` (stereo not given) to `CC(CCN1CCCCc2nc(C)c(C)cc21)=NOC(C)CN1CCCCc2nc(C)c(C)cc21` (stereo not given), the composite z-score falls from 1.59 to 0.908.

Compared with `O=C1C[C@@H](O)[C@@H](O)[C@@H]2[C@@H]3C(=O)N(Cc4ccc5c(c4)OCO5)C(=O)[C@@H]3CC[C@@H]12`, `CCOC(=O)CCN1C(=O)[C@H]2[C@H]3[C@H](O)[C@H](O)CC(=O)[C@H]3CC[C@H]2C1=O` is lower in composite z-score: 0.365 for the first, -0.0903 for the second.

Compared with `COCCOC(=O)N1C(=O)[C@@]2(c3cc(C#CC4(O)CCCCCC4)ccc31)[C@H](C(=O)N1CCN(c3ncccn3)CC1)[C@H]1C(=O)O[C@H](c3ccccc3)[C@H](c3ccccc3)N1[C@@H]2c1ccc(OCCO)cc1`, `COCCOC(=O)N1C(=O)[C@@]2(c3cc(C#CCNC(N)=O)ccc31)[C@H](c1ccccc1OCCO)N1[C@H](c3ccccc3)[C@H](c3ccccc3)OC(=O)[C@H]1[C@@H]2C(=O)N1CCN(c2ncccn2)CC1` is higher in composite z-score: 0.274 for the first, 1.35 for the second.

Going from `CCOC(=O)[C@H](CC(C)C)NC(=O)CCC1CC(OC(=O)NCc2cccc3ccccc23)CC2(CCCC(COC(=O)NCCc3ccccc3OC)O2)O1` (stereo not given in full) to `COC(=O)[C@H](C)NC(=O)CCC1CC(OC(=O)NCc2cccc3ccccc23)CC2(CCCC(COC(=O)NCCc3ccc(Cl)cc3)O2)O1` (stereo not given in full), the composite z-score falls from 0.182 to -0.131.

First: O=C1[C@H]2[C@H]3[C@H](O)[C@H](O)CC(=NO[C@@H]4O[C@H](CO)[C@@H](O)[C@H](O)[C@H]4O)[C@@H]3CC[C@H]2C(=O)N1Cc1ccccc1
Second: O=C1[C@H]2[C@H]3[C@H](O)[C@H](O)CC(=NO[C@@H]4O[C@H](CO)[C@@H](O)[C@H](O)[C@H]4O)[C@H]3CC[C@H]2C(=O)N1Cc1ccccc1
The composite z-score of the first is lower: -1.43 for the first, -1.42 for the second.

Compared with `CC(C)(C)N1C(=O)[C@H]2[C@H]3[C@H](O)[C@H](O)CC(=NO[C@@H]4O[C@H](CO)[C@@H](O)[C@H](O)[C@H]4O)[C@@H]3CC[C@H]2C1=O`, `O=C1[C@H]2[C@H]3[C@H](O)[C@H](O)CC(=NO[C@@H]4O[C@H](CO)[C@@H](O)[C@H](O)[C@H]4O)[C@H]3CC[C@H]2C(=O)N1C1CCCCC1` is lower in composite z-score: 0.911 for the first, -1.65 for the second.

Going from `N#Cc1ccc(NN2C(C(O)c3cc(C(F)(F)F)cc(C(F)(F)F)c3)C=CC3C(=O)N(c4ccccc4)C(=O)C32)cc1` (stereo not given) to `O=C(NN=C1C[C@@H](O)[C@@H](O)[C@@H]2[C@@H]3C(=O)N(c4cccc(Oc5ccccc5)c4)C(=O)[C@@H]3CC[C@H]12)OCc1ccccc1`, the composite z-score falls from 0.733 to 0.242.

For `c1ccc(C2NCCc3c2[nH]c2ccccc32)cc1` (stereo not given), the composite z-score was 0.586.
